An excerpt weighted towards active compounds, which were near 6.3% of everything screened.
Spn DPM-DC inh = S. pneumoniae DPM-DC inhibitors, primary screen, biochemical, PK/LDH-coupled NADH fluorescence | AID 556, 2006 | diphosphomevalonate decarboxylase (Streptococcus pneumoniae D39) | purified DPM-DC | calls only at 10 µM | 0.49% of 65,000 active;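 active = the 320 compounds with the highest percent inhibition in the single-dose primary screen, excluding strongly autofluorescent ones, cut at about 32% in these data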;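 note: kinetic rate of NADH fluorescence loss reporting ADP formed by the decarboxylase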
Abs 340nm = compound light absorbance at 340 nm, profiling panel, artefact control, biochemical, MLSMR library, data from PS, PMK, MK assays; AID 708, 2007; compound absorbance at 340 nm, fold over control; fold change at 10 µM; 65,000 tested, under 10 active;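 active = at 10 µM dose, initial 340 nm absorbance at least 2 fold that of control wells; inactive = change under 2 fold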;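 note: initial absorbance extrapolated from kinetic A340 decline of NADH oxidation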
Spn PMK inh = S. pneumoniae PMK inhibitors, primary screen, biochemical, mevalonate pathway, pilot trial included. inhibition, % at 10 µM. phosphomevalonate kinase (Streptococcus pneumoniae D39). purified PMK, PK/LDH-coupled NADH absorbance 340 nm. 0.49% of 65,000 active;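 active = top-ranked compounds by inhibition in the single 10 µM screen, taking a fixed number of the strongest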;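 note: 0% = full reaction with DMSO carrier and 100% = background rate without enzyme reaction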
NADH enzymes = inhibitors of PK/LDH coupling enzymes, profiling panel, artefact control, biochemical, MLSMR library; coupled PK/LDH NADH assays, four targets; IC50, µM (titrated, usually from 10 µM), without a hit: at the top dose inhibition; 0.02% of 65,000 active; AID 774, 2007;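 active = single-dose screening hits from any of four coupled enzyme assays that gave an IC50 when retested across doses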;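 note: the DPM-DC format reads NADH fluorescence rather than 340 nm absorbance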
MK inhibit = S. pneumoniae MK inhibitors, primary screen, biochemical, PK/LDH-coupled NADH absorbance | purified MK, PK/LDH-coupled NADH absorbance 340 nm | AID 555, 2006 | inhibition, % at 10 µM | 0.48% of 65,000 active;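 active = ranked among the strongest by inhibition in the single 10 µM screen, a fixed top-ranked set picked for dose follow-up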
Autofluor 339 = intrinsic fluorescence of library compounds, ex339/em460 – biochemical, MLSMR library, data from DPM-DC assay, artefact control, profiling panel; compound autofluorescence, ex339/em460 nm, NADH buffer; stronger effect = higher value; 1 = no-compound wells, NADH background; fluorescence fold increase at 10 µM; 5.5% of 65,000 active; AID 709, 2007;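 active = at 10 µM, mean starting fluorescence two-fold or more over control wells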;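 note: signal is the first read of a kinetic run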
Numbers without * were called inactive; i = inactive; x = not tested or not shown; + = active, no number.

SMILES	Spn DPM-DC inh	Abs 340nm	Spn PMK inh	NADH enzymes	MK inhibit	Autofluor 339
CCOC(=O)c1c(CN2CCCCC2)n(C)c2ccc(OC)c(S(=O)(=O)c3ccccc3)c12	i	1.1	4.0	3.0%	4.0	1.19
C=CCn1c(=NC(=O)C2CC2)sc2cc(NC(C)=O)ccc21	x	1.14	21.0	16.0%	10.0	2.11*
C=CCn1c(N)c(C(=O)OC(C)CC)c2nc3ccccc3nc21 (configuration not stated)	x	1.09	16.0	8.0%	0.0	2.12*
CCc1nc(-c2ccc(-c3ccc(OC)cc3)nc2OC)no1	x	1.13	9.0	5.0%	0.0	2.13*
COc1ccc(-c2nc(CN3CCC(C(=O)N4CCc5ccccc54)CC3)c(C)o2)cc1OC	i	1.03	0.0	2.0%	7.0	1.07
COc1ccc2[nH]c(=O)c(CN(C(=O)C3CCCO3)c3cccc(C)c3)cc2c1 (configuration not stated)	i	1.07	6.0	10.0%	8.0	2.35*
Cc1nc2nc(C)c(CCC(=O)N3CCOCC3)c(C)n2n1	+	1	6.0	15.0%	4.0	0.68
O=C(c1cnn2c(C(F)F)cc(-c3ccccc3)nc12)N1CCOCC1	x	1.06	13.0	10.0%	7.0	3.7*
Cc1nc2ccccc2n1-c1nc(-c2ccco2)cc(C(F)(F)F)n1	i	1.1	13.0	5.0%	3.0	1.77
COc1cccc(OC)c1C(=O)N1CCN(Cc2ccccc2C)CC1	i	1.04	0.0	17.0%	48.0*	0.85
O=C(Nc1ccccc1C(=O)NCc1ccco1)c1ccco1	i	1.01	12.0	4.0%	0.0	1.11
COC(=O)Cc1c(C)c2ccc(OC(=O)c3ccco3)cc2oc1=O	x	1.07	3.0	9.0%	14.0	2.12*
CCCCn1c(=NC(=O)c2cccnc2)c(C(=O)OCC)cc2c(=O)n3ccccc3nc21	x	1.02	11.0	10.0%	9.0	2.28*
CN1CCN(C(=O)c2cnn3c(C(F)F)cc(C4CC4)nc23)CC1	i	0.99	0.0	4.0%	9.0	1.15
CC(C)C(=O)Nc1cccc(-c2nc3ccccc3o2)c1	i	0.99	6.0	6.0%	8.0	1.13
COc1ccccc1-c1cc(C(F)(F)F)nc(S(=O)(=O)CCCC(=O)NC(C)C)n1	i	1.05	17.0	11.0%	7.0	1.9
CCS(=O)(=O)N1CCC(C(=O)NCc2ccco2)CC1	i	1.01	26.0*	9.0%	0.0	1.1
CCCOC(=O)CC1C(=O)NCCN1Cc1ccccc1C (configuration not stated)	i	1.03	14.0	7.0%	7.0	1.09
CCCN(CC1CC1)S(=O)(=O)c1ccc(S(N)(=O)=O)cc1	i	1	0.0	2.0%	4.0	1.01
COC(=O)c1ccc(S(=O)(=O)NCCSc2nnc3c4ccccc4n(C)c3n2)cc1	i	1.11	21.0	9.0%	6.0	1.09
O=C(CSc1nnc2ccccn12)NC(=O)NC1CCCCC1	i	1.01	19.0	8.0%	5.0	1.1
CCOC(=O)c1cccc(NC(=O)CN2C(=O)C3C4C=CC(C4)C3C2=O)c1 (configuration not stated)	i	0.98	10.0	5.0%	6.0	1.05
CCOc1ncccc1C(=O)Nc1ccc2c(C)cc(=O)oc2c1	+	1	0.0	8.0%	0.0	2.21*
Cc1ccc(NCc2nnc(SCC(N)=O)n2CCc2ccccc2)cc1	i	0.97	9.0	5.0%	6.0	1.08

Screening results from PubChem BioAssay.
